Values joined by “and” are separate entries in the source; they are usually repeats but may differ in a detail not shown here. Equal values may be shown once. Results filed as inconclusive are left out. Values without a mark were called inactive. Active and inactive are the calls of the source. The call rests on the fitted dose curve; in most records, active means well fitted cell-killing curve with a large enough effect; inconclusive means small, poorly fitted or top-dose-only effect, or effect the other way; inactive means no such curve, though single readings can be large or run the other way.
Potency means the concentration at half of the fitted maximal effect.

The nature of this assay: Viability qHTS for spleen associated tyrosine kinase inhibitor (SYKi) drug resistant MV4-11 cells (AID 1963824). Further: nearly all actives have a fitted effect of over 35% in size. To be noted: SYKi-resistant MV4-11 viability, CellTiter-Glo, 72 h; series mostly up to 45 µM; viability, % of control: at the top concentration. The source says: Department of Medicine, Hematology/Oncology
University Hospital Frankfurt, Germany.
Trials have shown promising clinical activity of the selective SYK inhibitor entospletinib in patients with high expressing HOXA9/MEIS1 acute leukemias. As the development of resistance mechanisms is a common problem in the use of targeted drugs, we performed a chemical library screen to identify drug sensitivities in SYK inhibitor resistant AML cells. […] Glucocorticoids are potent immunosuppressants which work in part by inhibiting the transcription of cytokine genes.
Described herein is a viability screen to look for activity in the SYK inhibitor drug resistant cell line against four NCATS compound libraries (MIPE 5.0, NPC, NPACT, and Kinase) totaling 11372 compounds. Active hits were reacquired for confirmation and further secondary assay testing.
SEQUENCE No. (e.g., 1, 2, 3, etc.); […] (e.g., Cells, Incubation, Reagent, etc.); VALUE; DESCRIPTION.
1; Media; 2uL; white, solid-bottom Corning assay plate.
2; Compounds; 23nL; Echo acoustic dispenser.
3; Cell; 5uL; 500 cells per well.
4: Incubation; 72hr; 37 C, 5% CO2, 95% humidity.
5; Reagent; 3uL; CellTiter-Glo reagent (Promega).
6; Incubation; 10min; room temperature.
7; Detection; Luminescence; ViewLux plate reader (PerkinElmer).
NOTES (numbers refer to Sequence numbers above
1. Quantitative high-throughput screening (qHTS) of small molecule compounds was conducted on drug resistant SYKi MV4-11 cell line.
2. Twenty-three nanoliter of small molecule compounds were added to each assay plates using the Echo acoustic dispenser (Beckman Coulter).
3. Cells were seeded into the assay plates at a final density of 500 cells in 5uL of media per well using the Multidrop Combi dispenser.
4. Plates were covered with stainless steel gasketed lids and incubated for 72 hours at standard cell culture conditions.
5. Viability was assessed by adding 3uL of CellTiter-Glo detection reagent (Promega).
6. Plates were covered with gasket lids and incubated for 10 minutes at room temperature.
7. Luminescence was measured on a ViewLux plate reader (PerkinElmer).
As to `[O-][n+]1cccc(/C(Cl)=N/OC[C@@H](O)CN2CCCCC2)c1`, the “viability, % of control” value is 87.3%.
For `O=C1C(Cl)=C(N2CCOCC2)C(=O)N1c1ccc(Cl)c(Cl)c1`, the Potency was 5.02 µM (active).
Take `Nc1ccc(C(=O)O)c(O)c1`: the “viability, % of control” value is 71.9%.
In the case of `COc1cc(OC)c(C(=O)/C=C/c2ccccc2)c2c1C=CC(C)(C)O2`, the Potency is 5.17 µM (active).
Regarding `COC1OC(OC)C(O)(CCC2(C)C(C)CCC3(C)C2CC(O)C(O)C32CO2)C1O` (stereo not given), the “viability, % of control” value was 95.5% [at 17.3 µM].
In the case of `O=C(Nc1ccn(Cc2ccc(O)cc2C(F)(F)F)n1)c1c(F)cccc1F`, the Potency is 13 µM (active).
For the molecule `CCOC(=O)[C@H](CCc1ccccc1)N[C@@H](C)C(=O)N1Cc2ccccc2C[C@H]1C(=O)O`, the Potency is 5.96 µM (active).
As for `c1cnc(N2CCN(Cc3ccc4c(c3)OCO4)CC2)nc1`, the “viability, % of control” value is 90.5%.
As for `CN(C)CC(=O)Nc1ccc2[nH]c(=O)c3ccccc3c2c1`, the Potency was 20.6 µM (active).
The same measure, in the same setting: the figure for `CC(=O)SCC(=O)c1ccc(NS(=O)(=O)c2ccc(OCCCN(C)C)cc2)nc1` is 2.91 µM (active).
As to `Cc1cccc(OCC(O)CNC(C)(C)C)c1C` (stereo not given), the “viability, % of control” value was 87.4%.
On the same count and under the same terms, to `CCC(O)C(C)C1CCC(C(C)C(=O)O)O1` (stereo not given) belongs 88.3%.
Consider `O=C(OC[C@H]1O[C@H](O[C@]2(CO)O[C@H](CO)[C@@H](O)[C@@H]2O)[C@H](O)[C@@H](O)[C@@H]1O)c1ccc(O)cc1`, for which the “viability, % of control” value was 119% [at 17.3 µM].
Still for that read-out and setting: to `Cc1cc(-c2ccccc2)nnc1NCCN1CCOCC1` belongs 99%.
For `COc1cc(C)c(Sc2cnc(NC(=O)c3ccc(CNC(C)C(C)C)cc3)s2)cc1C(=O)N1CCN(C(C)=O)CC1` (stereo not given), the Potency is 7.42 µM (active) and 8.2 µM (active).
In the case of `Cn1cc(C2=C(c3c4n(c5ccccc35)CCC(CN)C4)C(=O)NC2=O)c2ccccc21` (stereo not given), the Potency was 2.7 µM (active).
With `CCOc1ncc(F)c(=O)[nH]1`, the “viability, % of control” value is 69.1%.
With `Cc1cc(C(C)(C)C)cc(C)c1CC1=NCCN1`, the Potency is 5.25 µM (active).
With `C=CC(C)(O)CC/C=C(\C)C(=O)O[C@@H]1[C@@H](O)[C@H](OC(C)(C=C)CC/C=C(\C)C(=O)O[C@@H]2O[C@H](CO)[C@@H](O)[C@H](O)[C@H]2O)O[C@H](CO)[C@H]1OC(=O)/C(C)=C/CCC(C)(O)C=C` (stereo not given in full), the viability, % of control is 77.6% [at 9.25 µM].
On to `COc1cc(N2CCN(C(C)=O)CC2)ccc1Nc1ncc(Cl)c(Nc2ccc(N3CCN(C(C)=O)CC3)cc2OC)n1`, for which the Potency is 366 nM (active) and 1.05 µM (active).
On to `CC1[C@@H](O)[C@@H](O)C2[C@]3(C)C(C[C@H]4OC(=O)[C@H](O)[C@]1(O)[C@@]24C)C(C)(O)C[C@H](O)[C@H]3O` (stereo not given in full), for which the “viability, % of control” value was 98.4% [at 17.3 µM].
The same measure, in the same setting: the figure for `C[C@@H]1O[C@@H](OC(=O)Cc2ccccc2)[C@H](O)[C@H](O)[C@H]1O` is 90.4%; for `C/C=C/C(=O)N(CC)c1ccccc1C` it is 94.4%; for `C[C@@H]1O[C@@H](OC[C@H]2O[C@@H](OCCc3ccccc3)[C@H](O)[C@@H](O)[C@@H]2O)[C@H](O)[C@H](O)[C@H]1O` it is 79.9% [at 17.3 µM].
Consider `O=c1cc(N2CCOCC2)oc2c(-c3ccc4c(c3)OCCO4)csc12`, for which the Potency is 0.59 µM (active).
As to `CC1OC(=O)C[C@@H]2C(C(=O)O)=CO[C@@H](O[C@H]3O[C@H](CO)[C@@H](O)[C@H](O)[C@H]3O)[C@H]12` (stereo not given in full), the “viability, % of control” value is 80.8%.
Take `C=C(C)C(=O)O[C@H]1C[C@@](C)(O)C2(O)CCC(C)(/C=C3/OC(=O)C(COC)=C31)O2` (stereo not given in full): the Potency was 0.453 µM (active).
On to `COc1ccc2cc(OCC3(C(=O)O)CN(C(=O)c4ccc(F)cc4)C3)ccc2c1`, for which the “viability, % of control” value is 75.8%.
On the same count and under the same terms, the figure for `CN=C(NC#N)NCCSCc1nc[nH]c1C` is 93.5%.
As to `c1ccc(-c2oc3ncnc(NC[C@@H]4CCCO4)c3c2-c2ccccc2)cc1`, the Potency was 13 µM (active).
Same read-out and setting: the figure for `O=C1Cc2c([nH]c3ccc([N+](=O)[O-])cc23)-c2ccccc2N1` is 0.502 µM (active).
For `COC1CC(O[C@H]2CC[C@@]3(C)C(=CC[C@]4(O)C3[C@H](O)[C@@H](O)[C@]3(C)[C@@H]([C@H](C)O)CC[C@@]34O)C2)OC(C)C1OC1CC(OC)C(OC2CC(OC)C(OC3OC(C)C(OC4OC(CO)C(O)C(O)C4O)C(OC)C3O)C(C)O2)C(C)O1` (stereo not given in full), the viability, % of control is 76.2% [at 9.25 µM].
As for `N#CCC(C1CCCC1)n1cc(-c2ncnc3[nH]ccc23)cn1` (stereo not given), the Potency is 10.3 µM (active).
Regarding `CCOC(=O)[C@H](CCc1ccccc1)N[C@H]1CS[C@H](c2cccs2)CN(CC(=O)O)C1=O`, the Potency was 13.3 µM (active) and 5.9 µM (active).
Still for that read-out and setting: to `C=C(C)C(=O)OC1CC2(C)OC(=CC2=O)C(=C)CC2OC(=O)C(COC)C12` (stereo not given) belongs 1.61 µM (active); to `C#C[C@]1(O)CC[C@H]2[C@@H]3CCC4=C/C(=N/O)CC[C@@H]4[C@H]3CC[C@@]21CC`, 25.9 µM (active).
For the molecule `CC1=CC(=O)CC(C)(C)[C@@]1(O)/C=C/C(C)O[C@@H]1O[C@H](CO)[C@@H](O)[C@H](O)[C@H]1O` (stereo not given in full), the “viability, % of control” value is 109% [at 17.3 µM].
Same read-out and setting: the figure for `CC(O)(P(=O)(O)O)P(=O)(O)O` is 57.2%.
Still for that read-out and setting: the figure for `C=C1C(=O)OC2CC(C)=C(C(C)CCCO[C@@H]3O[C@H](CO)[C@@H](O)[C@H](O)[C@H]3O)C(O)C12` (stereo not given in full) is 89.7% [at 17.3 µM]; for `Nc1ccc(S(=O)(=O)Nc2ccccn2)cc1` it is 101%.

Source of the values: PubChem BioAssay (NCATS).
